{"source": "PubChem BioAssay (NCATS)", "note": "Records with an inconclusive call do not appear. The source made the active and inactive calls. Calls follow the shape of the dose curve; as a rule, active = well fitted cell-killing curve with a large enough effect; inconclusive = small, poorly fitted or top-dose-only effect, or effect the other way; inactive = no such curve, though single readings can be large or run the other way. Potency is read from the fitted curve at half-maximal effect."}
{"assay": "Quantitative High-Throughput drug screen in 47 multiple myeloma cell lines against the NCATS MIPE library collection: ARD_JJKsccE7 cell viability assay (AID 1918929)", "conditions": "ARD myeloma cell line viability, CellTiter-Glo, 48 h; series mostly up to 45.8 µM", "excerpt": "PI: Beverly A. Mock Ph.D.\nLaboratory of Cancer Biology and Genetics,\nCenter for Cancer Research, National Cancer Institute,\nNational Institute of Health, Bethesda, Maryland\nDrug resistance and disease progression are common in multiple myeloma (MM) patients, underscoring the need for new therapeutic combinations. […] We hypothesized that effective combinations would reduce MYC expression and enhance p16 activity. […] These preclinical data identify potentially useful drug combinations for evaluation in drug-resistant MM and reveal potential mechanisms of combined drug sensitivity.\nDescribed herein is the primary MIPE qHTS used to cherrypick compounds. Validated compounds were then further tested for potential synergistic activiy.\n[1] Peat TJ, Gaikwad SM, Dubois W, Gyabaah-Kessie N, Zhang S, Gorjifard S, Phyo Z, Andres M, Hughitt VK, Simpson RM, Miller MA, Girvin AT, Taylor A, Williams D, D'Antonio N, Zhang Y, Rajagopalan A, Flietner E, Wilson K, Zhang X, Shinn P, Klumpp-Thomas C, McKnight C, Itkin Z, Chen L, Kazandijian D, Zhang J, Michalowski AM, Simmons JK, Keats J, Thomas CJ, Mock BA. Drug combinations identified by high-throughput screening promote cell cycle transition and upregulate Smad pathways in myeloma. Cancer Lett. 2023 Aug 1;568:216284. doi: 10.1016/j.canlet.2023.216284. Epub 2023 Jun 24. PMID: 37356470; PMCID: PMC10408729.\nSEQUENCE No. (e.g., 1, 2, 3, etc.); […] (e.g., Cells, Incubation, Reagent, etc.); VALUE and DESCRIPTION.\n1; Cells; 5 uL; white, solid bottom 1536-well Greiner assay plate.\n2; Compounds; 23 nL; Kalypsis pin tool (Wako USA) equipped with a 1536-well pin head to transfer to the assay plates.\n3; Incubation; 48 hours; 37C incubation.\n4; Reagent;5uL; CellTiter Glo (Promega).\n5; Detector; 425V; Luminescence; Viewlux PerkinElmer.\nNOTES (numbers refer to Sequence numbers above)\n1. The cell-based screening methods employed in this study were like those previously published. Briefly, the corresponding myeloma cell lines were screened in 1,536-well plates with 500 cells, 5-uL per well for inhibition of cell viability (assessed by measuring ATP levels with CellTiterGlo).\n2. NCATS MIPE 4.0 library of approved and investigational drugs were added using the Kalypsis pin tool. Wells treated with DMSO only for 100% viability and media only wells for 0% viability were used as controls.\n3. The assay plates were covered and incubated for 48 hours in a 37C, 5% CO2 incubator with controlled humidity.\n4. After 48 hours, CellTilter-GloTM luminescent substrate mix (Promega) reagent was added to the assay plate and plates we incubated for 5 min at room temperature.\n5. Signal was measured as median relative luminescence units on a ViewLux (PerkinElmer) multiplate reader.\n[1] Heske CM, Davis MI, Baumgart JT, Wilson K, Gormally MV, Chen L, Zhang X, Ceribelli M, Duveau DY, Guha R, Ferrer M, Arnaldez FI, Ji J, Tran HL, Zhang Y, Mendoza A, Helman LJ, Thomas CJ. Matrix Screen Identifies Synergistic Combination of PARP Inhibitors and Nicotinamide Phosphoribosyltransferase (NAMPT) Inhibitors in Ewing Sarcoma. Clin Cancer Res. 2017 Dec 1;23(23):7301-7311. doi: 10.1158/1078-0432.CCR-17-1121. Epub 2017 Sep 12. PMID: 28899971; PMCID: PMC6636827."}
{"smiles": "CCn1nnc2c(N3CCOCC3)nc(-c3ccc(NC(=O)Nc4ccc(C(=O)N5CCN(C)CC5)cc4)cc3)nc21", "Potency": "37.2 nM (active)"}
{"smiles": "Cc1ccc(NC(=O)C2(c3ccc4c(c3)OC(F)(F)O4)CC2)nc1-c1cccc(C(=O)O)c1", "Potency": "46.9 nM (active)"}
{"smiles": "Cc1nc(N)ncc1-c1nc(N2CCOCC2)c2sc(C(C)(C)O)cc2n1", "Potency": "33.2 nM (active)"}
{"smiles": "O=C(c1cncc(Br)c1)N1CCC(N2CCCC2)CC1", "Potency": "inactive"}
{"smiles": "O=C(Nc1cn[nH]c1-c1nc2ccc(CN3CCOCC3)cc2[nH]1)NC1CC1", "Potency": "3720 nM (active)"}
{"smiles": "NCC(=O)Nc1ccc(-n2nc(C(F)(F)F)cc2-c2ccc3c(ccc4ccccc43)c2)cc1", "Potency": "148 nM (active)"}
{"smiles": "CN(C1CCc2c(c3ccccc3n2CC(=O)O)C1)S(=O)(=O)c1ccc(F)cc1", "note": "(stereo not given)", "Potency": "5260 nM (active)"}
{"smiles": "Cc1cccc(C=NNc2cc(N3CCOCC3)nc(OCCc3ccccn3)n2)c1", "Potency": "1050 nM (active)"}
{"smiles": "Cc1cc(Nc2nc(N[C@@H](C)c3ccc(F)cc3)c(C#N)cc2F)n[nH]1", "Potency": "332 nM (active)"}
{"smiles": "O=C(NC1CCNCC1)c1[nH]ncc1NC(=O)c1c(Cl)cccc1Cl", "Potency": "743 nM (active)"}
{"smiles": "CN1CC[C@@H](c2c(O)cc(O)c3c(=O)cc(-c4ccccc4Cl)oc23)[C@@H](O)C1", "Potency": "46.9 nM (active)"}
{"smiles": "CC(C)c1cc(C(=O)N2Cc3ccc(CN4CCN(C)CC4)cc3C2)c(O)cc1O", "Potency": "93.5 nM (active)"}
{"smiles": "Cc1c(Cn2c(C)nc3c(C(=O)O)cc(N4CCOCC4)cc32)cccc1C(F)(F)F", "Potency": "inactive"}
{"smiles": "C[C@]12CC[C@H](O)CC1=CCC1C2CC[C@]2(C)C(n3cnc4ccccc43)=CCC12", "note": "(stereo not given in full)", "Potency": "inactive"}
{"smiles": "CCCCOc1c(C(=O)c2c(F)cc(C)cc2F)cnc2n[nH]cc12", "Potency": "2960 nM (active)"}
{"smiles": "OCc1ccc(-c2ccc(-c3ccc(CO)s3)o2)s1", "Potency": "inactive"}
{"smiles": "CC(C)(O)CCc1ccc(OCc2cc(-c3cccc(OC(F)F)c3)c3ncccc3c2)cc1", "Potency": "inactive"}
{"smiles": "CC(C)(O)c1cc2nc(-c3cnc(N)nc3)nc(N3CCOCC3)c2s1", "Potency": "105 nM (active)"}
{"smiles": "C[C@@H]1COC(Nc2ccc3ncnc(Nc4ccc(OCc5nccs5)c(Cl)c4)c3c2)=N1", "Potency": "4180 nM (active)"}
{"smiles": "C[C@@H](Oc1cc(-c2cnn(C3CCNCC3)c2)cnc1N)c1c(Cl)ccc(F)c1Cl", "Potency": "11800 nM (active)"}
{"smiles": "Nc1ccccc1NC(=O)c1ccc(CNC(=O)OCc2cccnc2)cc1", "Potency": "935 nM (active)"}
{"smiles": "COC(=O)Nc1nc2ccc(C(=O)c3ccc(F)cc3)cc2[nH]1", "Potency": "332 nM (active)"}
{"smiles": "Cc1cnc(-c2cnc(NCCNc3ccc(C#N)cn3)nc2-c2ccc(Cl)cc2Cl)[nH]1", "Potency": "inactive"}
{"smiles": "Cc1ccc(C(N)=O)cc1Nc1nccc(-c2cn(C(C)C)c3cnccc23)n1", "Potency": "3720 nM (active)"}
{"smiles": "Cc1ccc(S(=O)(=O)Nc2cc(Cl)ccc2C(=O)Nc2nc(-c3ccccc3)cs2)cc1", "Potency": "7430 nM (active)"}
{"smiles": "COc1cc(Nc2ncc(F)c(Nc3ccc4c(n3)N(COP(=O)(O)O)C(=O)C(C)(C)O4)n2)cc(OC)c1OC", "Potency": "1180 nM (active)"}
{"smiles": "Cc1ccc(CN2CCNCC2)cc1NC(=O)CNc1ccc(F)c(F)c1", "Potency": "inactive"}
{"smiles": "Nc1ccccc1NC(=O)c1ccc(CNc2nccc(-c3cccnc3)n2)cc1", "Potency": "935 nM (active)"}
{"smiles": "N#Cc1c(O)c2c(-c3ccc(-c4ccccc4O)cc3)csc2[nH]c1=O", "Potency": "inactive"}
{"smiles": "C1=CCOCc2cc(ccc2OCCN2CCCC2)Nc2nccc(n2)-c2cccc(c2)OCC1", "Potency": "1870 nM (active)"}
{"smiles": "Nc1nc(Nc2ccc(S(N)(=O)=O)cc2)nn1C(=O)c1c(F)cccc1F", "Potency": "5260 nM (active)"}
{"smiles": "O=c1[nH]c(=O)n(C2CCCO2)cc1F", "note": "(stereo not given)", "Potency": "inactive"}
{"smiles": "CN1CCN(c2cc(C(=O)Nc3ccc4c(c3)-c3c(c(C(N)=O)nn3-c3ccc(F)cc3)CC4)c(Cl)cn2)CC1", "Potency": "16600 nM (active)"}
{"smiles": "COc1cc2nccc(Oc3ccc(NC(=O)C4(C(=O)Nc5ccc(F)cc5)CC4)cc3)c2cc1OC", "Potency": "2960 nM (active)"}
{"smiles": "COc1cc2c(Oc3ccc(NC(=O)C4(C(=O)Nc5ccc(F)cc5)CC4)cc3F)ccnc2cc1OCCCN1CCOCC1", "Potency": "2640 nM (active)"}
{"smiles": "CCCCCN(CCC12CC3CC(CC(C3)C1)C2)C(=O)NCCCc1ccncc1", "Potency": "11800 nM (active)"}
{"smiles": "O=C(CCCCCCNC(=O)c1cnc(N(c2ccccc2)c2ccccc2)nc1)NO", "Potency": "4690 nM (active)"}
{"smiles": "CC(C)c1noc(N2CCC(COc3ccc(-c4ccc(S(C)(=O)=O)cc4)nc3)CC2)n1", "Potency": "inactive"}
{"smiles": "CN1CCN(c2ccc3nc(-c4c(N)c5c(F)cccc5[nH]c4=O)[nH]c3c2)CC1", "Potency": "14800 nM (active)"}
{"smiles": "C[C@@H](Oc1cc(-n2cnc3ccc(CN4CCN(C)CC4)cc32)sc1C(N)=O)c1ccccc1C(F)(F)F", "Potency": "26.4 nM (active)"}
